Assay [1] can be described thus: ATG_XTT_Cytotoxicity: Cytotoxicity Assessment in the Attagene TRANS-FACTORIAL HepG2 Assay (AID 2283584). In a few lines: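 Viability endpoint from XTT after 24 h chemical exposure of reporter-transfected human HepG2 liver cells; signal loss fitted relative to DMSO negative control.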
Assay [2] concerns the target Cellular tumor antigen p53 (Homo sapiens) (UniProt P04637). As to the kind of experiment: TOX21_p53_BLA_p2_ratio: Tox21 HCT-116 p53 Agonism Beta-lactamase Assay, Ratio, Phase 2 (AID 2283592). In a few lines: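 Read-out is the blue/green (460/530 nm, 405 nm excitation) ratio after 2 h CCF4-AM loading, fitted as gain versus DMSO. Compounds, pinned at 217-fold dilution from DMSO stocks, stayed 16 h on HCT-116 beta-lactamase reporter cells seeded 5 h earlier.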

Assay [3] can be described thus: TOX21_p53_BLA_p3_viability: Viability Assessment in the Tox21 HCT-116 p53 Agonism Beta-lactamase Assay, Phase 3 (AID 2283593).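 Note: cells exposed to compound for 16 h before reading.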 In a few lines:
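Cellular ATP was quantified by CellTiter-Glo luminescence, read after 30 min at room temperature. Beforehand, HCT116 cells (4000/well) received compound 5 h post-seeding, 217-fold diluted from DMSO, then incubated 16 h at 37C.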

In assay [4] the target is Cellular tumor antigen p53 (Homo sapiens) (UniProt P04637). As to the kind of experiment: TOX21_p53_BLA_p3_ratio: Tox21 HCT-116 p53 Agonism Beta-lactamase Assay, Ratio, Phase 3 (AID 2283596). In a few lines: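 Cells were seeded at 4000/well, rested 5 h at 37C, then dosed with DMSO compound solutions (217-fold dilution) for 16 h. CCF4-AM substrate was loaded for 2 h at room temperature, and the 460/530 nm emission ratio was fitted for gain of signal versus DMSO.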

Assay [5] shares this target. As to the kind of experiment: TOX21_p53_BLA_p5_ratio: Tox21 HCT-116 p53 Agonism Beta-lactamase Assay, Ratio, Phase 5 (AID 2283599). In a few lines:
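Beta-lactamase reporter ratio (blue 460 nm over green 530 nm, 405 nm excitation) after 2 h CCF4-AM loading, in HCT-116 cells exposed 16 h at 37 C to compounds pinned at 217-fold dilution. Increases relative to DMSO baseline scored.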

A short description of assay [6]: TOX21_p53_BLA_p5_viability: Viability Assessment in the Tox21 HCT-116 p53 Agonism Beta-lactamase Assay, Phase 5 (AID 2283600). In a few lines:
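Viability came from CellTiter-Glo ATP luminescence, read after 30 min at room temperature. Before this, HCT-116 p53-bla cells (4000/well) had 16 hours of compound exposure at 37C, with DMSO stocks diluted 217-fold on transfer.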

For assay [7], the target named is Cellular tumor antigen p53 (Homo sapiens) (UniProt P04637). Nature of the assay: TOX21_p53_BLA_p4_ratio: Tox21 HCT-116 p53 Agonism Beta-lactamase Assay, Ratio, Phase 4 (AID 2283601). In a few lines: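 Signal is the blue/green (460nm/530nm) ratio of cleaved versus uncleaved CCF4-AM substrate, read after 2 h substrate loading. Cells were HCT116 carrying the p53-responsive beta-lactamase reporter, dosed 16 h at 37C, 5% CO2; CellTiter-Glo measured in parallel.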

Assay [8] is described as follows: TOX21_p53_BLA_p2_viability: Viability Assessment in the Tox21 HCT-116 p53 Agonism Beta-lactamase Assay, Phase 2 (AID 2283591).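 Note: compound exposure lasted 16 h at 37 °C; actives lower the ATP signal meaning cytotoxicity.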 In a few lines: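 Cytotoxicity readout: CellTiter-Glo ATP luminescence, 30 min at room temperature, after the beta-lactamase read. Cells were HCT116 exposed 16 h at 37C to compounds pin-transferred at 217-fold dilution from DMSO stocks.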

Assay [9] can be described thus: TOX21_p53_BLA_p4_viability: Viability Assessment in the Tox21 HCT-116 p53 Agonism Beta-lactamase Assay, Phase 4 (AID 2283597).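 Note: hits lower the luminescence signal meaning cytotoxicity.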 In a few lines: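 Cytotoxicity as reduced cellular ATP (CellTiter-Glo luminescence, 30 min room temperature), measured in the same wells following the CCF4 FRET p53 reading. Human HCT-116 cells received compounds in DMSO (217-fold dilution) for 16 h.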

As a reminder, the AC50 is the midpoint of the concentration-response curve, whichever way the signal moves.

Where “and” joins values, the source holds several entries; their conditions need not be identical. Equal values may be shown once. Inconclusive results are not listed. Some compounds were tested as several samples or in several runs, with calls that do not always agree. Calls of active or inactive are those of the source. Rule for the calls: active = hit-call score of the fitted dose curve at least 0.9, where 1 is the maximum; inconclusive = response in the unintended direction; inactive = score below 0.9.

Cellular tumor antigen p53 (Homo sapiens), sequence (P04637 whole entry, looked up): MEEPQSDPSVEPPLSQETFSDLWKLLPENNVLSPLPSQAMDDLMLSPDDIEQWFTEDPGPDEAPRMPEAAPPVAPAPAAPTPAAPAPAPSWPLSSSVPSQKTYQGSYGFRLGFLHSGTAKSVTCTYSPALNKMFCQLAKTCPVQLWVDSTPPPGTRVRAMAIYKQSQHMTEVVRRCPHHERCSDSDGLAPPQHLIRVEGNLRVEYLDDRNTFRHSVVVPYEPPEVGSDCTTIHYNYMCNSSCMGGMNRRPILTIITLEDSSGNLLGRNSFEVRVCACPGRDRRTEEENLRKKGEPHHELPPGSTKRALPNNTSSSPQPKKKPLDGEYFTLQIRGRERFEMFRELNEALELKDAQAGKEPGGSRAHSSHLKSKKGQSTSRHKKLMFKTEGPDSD

Regarding `Nc1ncc([N+](=O)[O-])s1`, the molecule was classed as inactive in assay [1], in assay [2], in assay [3], in [4], in [5] and in assay [6]. For the same molecule, the outcome in assay [7] was inactive.
In the case of `Nc1cccc(Cl)c1`, the call in [8], in [2], in assay [3], in assay [4], in [9] and in assay [5] was inactive. The call in [6] and in [7] was inactive.
Take `CCCCCCCCCl`: the call in [1], in [2], in assay [3], in [9], in assay [5] and in assay [6] was inactive. Moreover, the outcome in assay [7] was inactive.
Turning to `O=C(NCO)NCO`, the molecule was classed as inactive in assay [1], in [4], in assay [9], in assay [6] and in assay [7].
For the molecule `O=C1C(Cl)=C(Cl)C(=O)c2ccccc21`, the AC50 is 15 µM (active) in [8]; 30.9 µM (active) and 46.2 µM (active) in assay [3]; 14.5 µM (active) and 14.4 µM (active) in assay [9]; 63.4 µM (active) and 19.6 µM (active) in assay [5]; 57.7 µM (active) in assay [6]; 17.1 µM (active) in assay [7]. Moreover, the result in assay [8], in [2], in assay [6] and in assay [7] was inactive.
As for `C1CCC(NC2CCCCC2)CC1`, the molecule was classed as inactive in [1], in assay [2], in assay [3], in [4], in assay [9] and in assay [5]. Also, the call in [6] and in assay [7] was inactive.
As to `O=P(O)(O)CN(CP(=O)(O)O)CP(=O)(O)O`, the outcome in assay [1], in assay [8], in assay [3], in [4] and in assay [7] was inactive.
Consider `COc1ccccc1OC`, for which the result in [1], in assay [2], in assay [3], in assay [4], in assay [9] and in assay [5] was inactive. For the same molecule, the outcome in assay [7] was inactive.
For the molecule `CCNc1nc(NC(C)(C)C)nc(SC)n1`, the molecule was called inactive in assay [1], in [2], in assay [3], in assay [9], in [5] and in assay [6]. Also, in assay [7], the result was inactive.
Regarding `CCCCCCCCSC(=O)Oc1cc(Cl)nnc1-c1ccccc1`, the call in [8], in assay [2], in assay [4], in assay [9], in assay [5] and in assay [6] was inactive. The AC50 in assay [3] is 59.1 µM (active).
For the molecule `COP(=O)(OC)OC`, the molecule was called inactive in assay [1], in assay [2], in assay [3], in assay [9], in assay [5] and in [6]. In [7], the outcome was inactive.
As for `O=C(Cc1ccccc1)c1ccccc1`, the outcome in assay [8], in [2], in assay [4], in assay [5] and in [7] was inactive.
For the molecule `CCCCCCCCCCCCCCCC[n+]1ccccc1`, the AC50 in assay [3] was 45.6 µM (active) and 81 µM (active) and 46.1 µM (active); in assay [4], 36.1 µM (active) and 53.2 µM (active); in assay [9] it was 66.5 µM (active) [middle of 4 runs]; in assay [5] it was 71.7 µM (active) [middle of 4 runs]; in assay [6], 62.7 µM (active) and 84.3 µM (active) and 80.2 µM (active); in assay [7], 67.7 µM (active) [middle of 4 runs]. Besides, the molecule was called inactive in assay [3], in assay [4] and in assay [6].
Turning to `ClC1=C(Cl)[C@]2(Cl)[C@H]3[C@H]([C@H]4C=C[C@H]3C4)[C@@]1(Cl)C2(Cl)Cl`, the result in assay [2], in assay [3], in assay [9], in assay [5], in assay [6] and in [7] was inactive.
On to `Nc1ccc(-c2ccc(N)c(Cl)c2)cc1Cl`, for which the AC50 in assay [2] was 14.4 µM (active) and 13.7 µM (active) and 16.7 µM (active); in [5], 16.3 µM (active) and 43.3 µM (active); in assay [7] it was 33.6 µM (active). Besides, the call in [3], in assay [9], in assay [5], in assay [6] and in [7] was inactive.
As to `ClCCBr`, the result in [8], in assay [2], in [3], in assay [9], in assay [5] and in assay [6] was inactive. In addition, the outcome in assay [7] was inactive.
Consider `COP(=S)(OC)Oc1c(Cl)cc(C)cc1Cl`, for which the outcome in assay [8], in assay [2], in assay [9], in assay [5] and in assay [7] was inactive.
In the case of `CC(=O)C(Cl)C(=O)N(C)C` (stereo not drawn), the result in [2], in assay [4], in assay [9], in [5], in assay [6] and in assay [7] was inactive.
`COc1ccc(C=O)cc1OC`: the outcome in assay [2], in assay [3], in assay [5], in [6] and in assay [7] was inactive.
As for `CC(C)c1cccc(C(C)C)c1O`, the result in assay [2], in assay [3], in [9], in [5] and in assay [6] was inactive.
In the case of `O=C(OC1CCCCC1)c1ccccc1C(=O)OC1CCCCC1`, the outcome in assay [2], in assay [3], in [9], in [5] and in assay [6] was inactive.
Take `NN=C(N)N`: the result in [2], in [4], in [5] and in assay [7] was inactive.

The values above are taken from PubChem BioAssay (EPA / NIEHS).
